# Laboratory results as given in PubChem BioAssay (EPA / NIEHS).
# Records with an inconclusive call do not appear. Active and inactive are the calls of the source. How the source made its calls: active means hit-call score of the fitted dose curve at least 0.9, where 1 is the maximum; inconclusive means response in the unintended direction; inactive means score below 0.9.
# Assay: Tanguay_ZF_120hpf_PFIN_legacy: (Legacy) Oregon State University Tanguay Lab 120 Hour Post-fertilization zebrafish Assay for Pectoral Fin Malformation (AID 2283648);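 further: each larva judged yes or no for fin defect by brightfield with dead larvae skipped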
# Protocol: Tanguay_ZF_120hpf_legacy is a whole embryo, multiplexed endpoint assay using zebrafish larvae exposed for 120 hours post fertilization on a 96-well plate.Tanguay_ZF_120hpf_PFIN_legacy is one of one assay component(s) measured or calculated from the Tanguay_ZF_120hpf_legacy assay. It is designed to make measurements of zebrafish development as detected with brightfield microscopy of developing zebrafish embryos.Data from the assay component Tanguay_ZF_120hpf_PFIN_legacy was analyzed into 1 assay endpoints. This assay endpoint, Tanguay_ZF_120hpf_PFIN_legacy, was analyzed in the positive analysis fitting direction relative to DMSO as the negative control and baseline of activity. Using a type of morphology reporter, gain-of-signal activity can be used to understand changes in developmentals as they relate to the whole embryo. To generalize the intended target to other relatable targets, this assay endpoint is annotated to the zebrafish development intended target family, where the subfamily is pectoral fin morphogenesis.
# Zebrafish husbandry: Tropical 5D wild-type adult zebrafish were housed in at an approximate density of 1000 per 100 gallon tank at the Sinnhuber Aquatic Research Laboratory, Oregon State University, Corvallis, OR. Each tank was kept at standard laboratory conditions of 28C on a 14-h light/10-h dark photoperiod in fish water consisting of reverse osmosis water supplemented with a commercially available salt (Instant Ocean). Spawning funnels were placed into the tanks the night prior, and embryos were collected and staged. To increase bioavailability, the chorion was enzymatically removed using pronase (63.6mg/ml, >/= 3.5U/mg, Sigma-Aldrich: P5147) at 4 hours post fertilization (hpf) using a custom automated dechorionator.Chemical exposures: Six hpf dechorionated embryos were placed 1 embryo per well in a 96-well plate prefilled with 90 ul of EM using automated embryo placement systems (AEPS). Ten microliters of each row of dilution plate 2 was added to 2 exposure plates. The final DMSO concentration used was 0.64% (vol/vol). Thirty-two embryos were also exposed to 5uM trimethyltin chloride (positive control). Plates were sealed to prevent evaporation and foil covered to reduce light exposure and kept in a 28C incubator. Embryos were statically exposed until 120 hpf. At 24 hpf, embryos were assessed for photomotor response using a custom photomotor response analysis tool (PRAT) and for developmental toxicity endpoints (MO24: mortality at 24 hpf, DP: developmental progression, SM: spontaneous movement, and NC: notochord distortion). At 120 hpf, locomotor activity was measured using Viewpoint Zebralab and assessed for 18 endpoints. Zebrafish acquisition and analysis program (ZAAP), a custom program designed to inventory, acquire, and manage zebrafish data, was used to collect developmental endpoints as either present or absent (i.e., binary responses were recorded). If mortality occurred for an embryo (at either 24 or 120 hpf), the non-mortality endpoints were not measured.
SMILES,outcome,AC50
O=C(O)CCCCC(=O)O,inactive,
CCCCC(CC)COC(=O)CC(C(=O)OCC(CC)CCCC)S(=O)(=O)O (stereo not given),inactive,
CCCCCCCCCCCCCO,inactive,
CCOc1ccc2c(c1)C(C)=CC(C)(C)N2,inactive,
Cc1nc(-c2ccc3c(c2)CCN(CCC2CCC(NC(=O)/C=C/c4ccc(F)cc4)CC2)CC3)no1 (stereo not given),inactive,
C[Si]1(C)O[Si](C)(C)O[Si](C)(C)O[Si](C)(C)O1,inactive,
CCCCCCC(=O)OCC,inactive,
Nc1ccc2c(c1)C(=O)c1ccccc1C2=O,inactive,
C[C@]12C=CC(=O)C=C1CC[C@@H]1[C@@H]2C(=O)C[C@@]2(C)[C@H]1CC[C@]2(O)C(=O)CO,inactive,
Cc1cccc([N+](=O)[O-])c1C,inactive,
CCCCOC(=O)CCCCCCCCC(=O)OCCCC,inactive,
FC(F)(F)C(F)(F)C(F)(F)C(F)(F)C(F)(F)C(F)(F)CCI,inactive,
Cc1cc(NC(=O)C(=O)O)cc(C)c1Oc1ccc(O)c2c1CCC2,,0.499 µM (active)
Cc1ccc(N(C)C)cc1,inactive,
CCCCCCOCCO,inactive,
CN[C@H]1CC[C@@H](c2ccc(Cl)c(Cl)c2)c2ccc(S(N)(=O)=O)cc21,inactive,
CN1CCN(Cc2cc(-c3ccc4[nH]c(=O)oc4c3)co2)[C@@H](c2ccc(F)cc2)C1,inactive,
CCCCCCCCCCCCCCCC,inactive,
NCC1(Cc2noc(=O)[nH]2)CCCCC1,inactive,
Cc1ccc(C)c(O)c1C,inactive,

SMILES,outcome,AC50
CCCc1cc(=O)[nH]c(=S)[nH]1,inactive,
CCCCCCCCCCO,inactive,
CCOC(=O)CCC(=O)OCC,inactive,
CCCCCCCCCCC,inactive,
COc1cc(C=O)ccc1O,,42.8 µM (active)
NS(=O)(=O)c1cc2c(cc1Cl)NCNS2(=O)=O,inactive,
O=C(O)Cc1ccccc1Nc1c(Cl)cccc1Cl,inactive,
CCCCCCCCCCCC(=O)OC,inactive,
Cc1ccccc1Cl,inactive,
Oc1ccc2c(c1)OC[C@@H](N1CCC(O)(c3ccc(F)cc3)CC1)[C@H]2O,inactive,
CC1(C)CC(N=C=O)CC(C)(CN=C=O)C1 (stereo not given),inactive,
Cc1cccc(Nc2cc(Cl)nc(SCC(=O)O)n2)c1C,inactive,
OC[C@@H](O)[C@@H](O)[C@H](O)[C@H](O)CO,inactive,
O=c1[nH]cc(F)c(=O)[nH]1,inactive,
CCCCCC(=O)O,inactive,
CC1(C)NC(=O)NC1=O,inactive,
C=CCc1ccc(O)c(OC)c1,inactive,
Cc1ccc(C(C)C)c(O)c1,inactive,
Nc1ccccc1N,inactive,
CC(C)c1ccc(C(=O)N=C(N)N)cc1S(C)(=O)=O,inactive,
